About 83,000 compounds went through this panel and 20% of them were active in at least one assay; those are over-represented in the sample as a whole.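 Cells were grown in 96-well plates and exposed to the test compound at a single concentration for 48 hours; results are reported as percent growth, with values below 10 considered active.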 Values without a mark were called inactive. Active and inactive are the calls of the source.
Test system: HOP-92 NSCLC
Assay: NCI-60 one-dose screen, 48 h (100 = growth as untreated, 0 = no growth, -100 = all killed)
Conditions: 10 µM

SMILES	growth
O=C(/C=C/c1ccc(Br)cc1)c1nc2ccccc2n1Cc1ccc(Br)cc1	-11.1% (active)
COC(=O)CCn1c(-c2ccc(-n3cc(-c4ccc(O[C@H]5O[C@@H]6OC7(C)CC[C@H]8[C@H](C)CC[C@@H]([C@H]5C)[C@@]68OO7)cc4)nn3)cc2)nc2ccccc21	1.85% (active)
CC1=C(C=O)C2=C(C)C3(CC3)[C@@](C)(O)C(=O)C2=C1	18.5%
N#C[Se]CC(=O)Nc1cccc(C(F)(F)F)c1	-69.3% (active)
CCC[Se]C(=O)c1ccc(C(=O)[Se]CCC)s1	-57.8% (active)
C[C@H]1[C@@H](CC(=O)N[C@@H](Cc2coc3ccccc23)B(O)O)O[C@@H]2OC3(C)CC[C@H]4[C@H](C)CC[C@@H]1[C@@]24OO3	-68.6% (active)
O=C(/C=C/c1ccco1)c1nc2ccccc2n1Cc1ccc(F)cc1	40.2%
C[C@H]1[C@H](OC(=O)CCC(=O)N(CCCc2cn(-c3ccc(C#N)cc3)nn2)CCNc2ccnc3cc(Cl)ccc23)O[C@@H]2OC3(C)CC[C@H]4[C@H](C)CC[C@@H]1[C@@]24OO3	7.07% (active)
